# Measurements reported in PubChem BioAssay (NCI).
# The panel holds about 83,000 compounds, 20% with a hit somewhere; the sample as a whole holds those more often.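 Cell lines were cultured in 96-well plates, exposed to a single compound concentration, and assessed for percent growth 48 hours later.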 Activity calls are given as the source filed them.
# Test system: NCI-H23 lung
# Assay: NCI-60 one-dose screen, 48 h (100 = growth as untreated, 0 = no growth, -100 = all killed)
# Conditions: 10 µM unless noted
# Protocol: Growth inhibition of the NCI-H23 human Non-Small Cell Lung tumor cell line is measured as a screen for anti-cancer activity. Cells are grown in 96 well plates and exposed to the test compound for 48 hours. Compounds are tested at a single concentration, which is 10^-5 M for most compounds. The reported endpoint is percent growth (GI% or GIPRCNT), where numbers from 0 - 100% represent growth inhibition, and numbers from -100% - 0 represent cell death. For example, a value of 40 represents 60% growth inhibition. A value of 0 means no net growth occurred over the course of the experiment. A value of -40 indicates 40% of cells at the beginning of the experiment died by the end of the experiment. A value of -100 means all cells are dead at the end of the experiment.
# NCI-60 Human Tumor Cell Lines Screen was performed using the standard one-dose NCI protocol, which is described in more detail at https://dtp.cancer.gov/discovery_development/nci-60/default.htm.
# Compounds with GIPRCNT values below 10 were considered active. Activity score was based on GIPRCNT using the following formula: […]
# Score is 0 for GIPRCNT values of 100 or above, 50 for GIPRCNT values of 0, and 100 for GIPRCNT values of -100.
row,SMILES,growth
1,Cc1cc(C(=O)NN)c(C#N)c(=O)[nH]1,100% (inactive)
2,ClCC(Cl)C1CCC(Cl)C(Cl)C1 (stereo not given),105% (inactive)
3,CCOC(=O)CSCCC#N,95.3% (inactive)
4,Clc1ccc(C(SCc2ccccc2)SCc2ccccc2)cc1,86.1% (inactive)
5,CC(C)c1ccccc1NC(=O)N1CCC(C(C)C)CC1,107% (inactive)
6,O=S1(=O)c2ccccc2Oc2ccccc21,104% (inactive)
7,CCOC(=O)C(=O)CC(=O)c1ccccc1,95.4% (inactive)
8,O=C(CCl)Oc1ccc([N+](=O)[O-])cc1,108% (inactive)
9,O=S(Cc1ccccc1)/C(=C/NC(=S)Nc1ccccc1)c1ccccc1 (stereo not given),89.3% (inactive)
10,CN(C(=S)S(=O)(=O)C12CC3CC(CC(C3)C1)C2)c1ccccc1,97.5% (inactive)
11,Cc1ccc2nc(N)nnc2c1,94.6% (inactive)
12,CC(=O)C1C(=O)C(=O)N(c2cccc([N+](=O)[O-])c2)C1=O (stereo not given),99% (inactive)
13,S=C=Nc1ccc2ccccc2c1,96.9% (inactive)
14,C=C(C)COc1ccc(C(C)(C)C)cc1,108% (inactive)
15,Cc1cccc2ccccc12,104% (inactive)
16,CCCC(=O)c1cccs1,95.3% (inactive)
17,CCCCCCCCCc1ccc(OC(C)=O)cc1,105% (inactive)
18,c1ccc(Oc2c3ccccc3nc3ccccc23)cc1,8.18% (active)
19,Cc1ccc2nc(-c3ccc(N=Cc4ccccc4O)cc3)sc2c1,84.4% (inactive)
20,O=[N+]([O-])c1ccc2[nH]c(=S)n(/C=C(/c3ccc(Cl)cc3Cl)S(=O)(=O)Cc3ccc(Cl)cc3Cl)c2c1,96.2% (inactive)

row,SMILES,growth
1,Oc1cccnc1CN1CCCC1,100% (inactive)
2,CCCCN(C=S)CCCC,103% (inactive)
3,NC(CO)(CO)c1ccccc1,99.1% (inactive)
4,CCOc1ccncc1[N+](=O)[O-],106% (inactive)
5,CSc1cnc2ccccc2n1,103% (inactive)
6,COc1ccc2c(Cl)cc(NC(=O)Nc3c(C)cccc3C)nc2c1,96.9% (inactive)
7,OCc1cccnc1,100% (inactive)
8,CN1C(=O)NC(c2ccc(Cl)cc2)(c2ccc(Cl)cc2)C1=O,98.2% (inactive)
9,O=c1cc(Cl)nc2ccccn12,98.8% (inactive)
10,COC(c1ccc2c(c1)OCO2)C(C)Br (stereo not given),95.2% (inactive)
11,CC(=O)N(C(C)=O)c1ccc(C)cc1,98.1% (inactive)
12,NC(=O)NCCO,98.9% (inactive)
13,Nc1ccc(F)c(Cl)c1F,103% (inactive)
14,C=CC(=O)OC1CCC(C(C)(C)CC)CC1 (stereo not given),108% (inactive)
15,CCCCCCCCCCCCCCCCCC(=O)NCCNC(=O)CCCCCCCCCCCCCCCCC,95.2% (inactive)
16,COc1c(CNC(=O)CCl)cc2[nH]c(C)cc2c1CNC(=O)CCl,57.2% (inactive)
17,NC(=S)N/N=C/c1ccc(OC(=O)COc2ccccc2)cn1,28.2% (inactive)
18,CCOC(=N)CC(=O)Nc1cccc(C)c1Cl,100% (inactive)
19,N#Cc1ccc2nc[nH]c2c1,99.1% (inactive)
20,O=C1CSc2ccccc2N1,99.8% (inactive)
